Test results published in PubChem BioAssay AID2763 (National Center for Advancing Translational Sciences (NCATS), 2010).
Records with an inconclusive call do not appear. Values without a mark were called inactive. Calls of active or inactive are those of the source. Calls come from the whole dose curve; as a rule, active = well fitted inhibition curve with a large enough effect; inconclusive = small, poorly fitted or top-dose-only effect, or effect the other way; inactive = no such curve, though single readings can be large or run the other way.

Test: Concentration response confirmation VP16 counterscreen for inhibitors of ROR gamma transcriptional activity; note: nearly all actives have a fitted effect of over 70% in size
Settings: Drosophila S2 Gal4-VP16 UAS-luciferase, luminescence, 20 h; series mostly up to 46.1 µM; activity change, negative = inhibition: at the top concentration
In short: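 Luciferase counterscreen: UAS-driven Photinus reporter in S2 cells expressing copper-inducible Gal4-VP16 fusion, 600 cells/well. Induced with copper sulfate (700 uM final) 1 hr after compound, incubated 20 hr at ambient temperature before luminescence detection.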
% is set by controls: 0 for no effect and ±100 for the full control effect; potency is the fitted concentration of half-maximal effect.

Row | Compound | Potency | activity change, negative = inhibition [%]
1 | CCOc1ccc(OCc2cccc(C(=O)O)c2)cc1 | 8.88 µM (active) | –
2 | S=c1[nH]c(-c2ccc(Br)cc2)cn1CCc1ccccc1 | 14.1 µM (active) | –
3 | O=C(NC(=S)Nc1nc(-c2ccccc2)cs1)c1cccnc1 | – | 16.5
4 | Cc1ccc2nc(-c3ccc(NC(=O)COC(=O)c4ccc(=O)[nH]c4)cc3)sc2c1 | 12.5 µM (active) | –
5 | CCN1CCCc2cc(CN(CCN3CCOCC3)C(=S)Nc3ccc(C)cc3)ccc21 | 11.2 µM (active) | –
6 | Cc1ccc(C)c(-n2[nH]c3c4c(ccc3c2=O)C(=O)c2ccccc2C4=O)c1 | – | -24.7
7 | CC(C)(C)NC(=O)CSc1nc2ccc(NC(=O)CSc3nnnn3Cc3ccccc3)cc2s1 | 12.5 µM (active) | –
8 | O=c1c2cc(Br)ccc2[nH]c(=S)n1Cc1cccnc1 | 11.2 µM (active) | –
9 | O=c1oc2c3c(nn2c2ccccc12)CCCC3 | – | 14.9
10 | O=[N+]([O-])c1ccccc1/C=C/C=N/n1c(-c2ccccc2)n[nH]c1=S | – | 17.5
11 | CCN1CCN(CCC(=O)Nc2ccccc2)CC1 | – | -3.58
12 | COc1cc(C2c3cc4c(cc3C(OC3OC5COC(c6cccs6)OC5C(O)C3O)C3COC(=O)C23)OCO4)cc(OC)c1O (stereo not given) | 25 µM (active) | –
13 | CCCCCCn1ccc(=N)cc1 | 11.2 µM (active) | –
14 | Cc1nn(-c2ccccc2)c(C)c1C(=O)Nc1nnc(-c2ccco2)o1 | 1.25 µM (active) | –
15 | Cc1cc(C)c2[nH]c(C(=O)Nc3ccc4c(c3)OCO4)cc2c1 | – | -13.4
16 | COc1ccc(-c2nc(CS(=O)(=O)CC(=O)NCCc3ccc(C)cc3)c(C)o2)cc1 | – | -7.61
17 | Cc1ccc(-c2n[nH]c(=S)n2/N=C/C=C\c2ccccc2[N+](=O)[O-])cc1 | – | -3.42
18 | C=CCn1c(SCC(=O)c2ccc(OC)cc2)nnc1-c1cc2cccc(OC)c2o1 | – | -9.07

Row | Compound | Potency | activity change, negative = inhibition [%]
19 | Cc1nn(-c2cc(C)c3ccccc3n2)c2c1C1C(C2)C1(C)C (stereo not given) | 22.3 µM (active) | –
20 | O=C(CCCN1C(=O)/C(=C/c2ccccc2Cl)SC1=S)NNC(=O)c1ccc(Cl)cc1Cl | 4.45 µM (active) | –
21 | Cc1cc(C)nc(-n2nc(C)cc2NC(=O)c2ccc(F)cc2F)n1 | 2.81 µM (active) | –
22 | CCOc1ncccc1C(=O)OCC(=O)Nc1ccc(-c2nc3ccc(C)cc3s2)cc1 | 3.53 µM (active) | –
23 | Cc1cc(NC(=O)CN2CCOCC2)n(-c2nc3ccccc3s2)n1 | 12.5 µM (active) | –
24 | COc1ccccc1CNC(=O)[C@@H](NC(=O)C1CCN(C(=O)[C@@H]2CCCN2C(=O)OC(C)(C)C)CC1)C(C)C | – | 0.516
25 | Cc1ccc(OCCn2cc(C(=S)N3CCCC3)c3ccccc32)cc1C | 25 µM (active) | –
26 | O=C(CSc1ccccc1C(=O)N1CCCCC1)NCC1CCCCC1 | – | 0.588
27 | Cc1ccc(Oc2nc(-c3ccccn3)nc3ccccc23)cc1 | 3.53 µM (active) | –
28 | O=C(COc1ccccc1Cl)NCCCN1CCOCC1 | – | -6.78
29 | O=C1c2ccccc2C(=O)c2c1ccc1c(=O)n(C3CCCCC3)[nH]c21 | – | -27.9
30 | Cc1sc2ncnc(Sc3nnc4sc5ccccc5n34)c2c1C | – | -7.34
31 | Fc1cccc2sc(Nc3nnc(-c4ccco4)o3)nc12 | 6.28 µM (active) | –
32 | COc1ccc(C(=O)Nc2scc(-c3ccc(Cl)cc3Cl)c2C(N)=O)cc1 | – | -28.8
33 | c1ccc(Cn2c(-c3ccccc3)c[n+]3c2SCCC3)cc1 | – | -16.3
34 | COCCC1CCCCN1C(=O)c1cc(COc2ccc(-n3cncn3)cc2)on1 (stereo not given) | 19.9 µM (active) | –
35 | Cc1cc(C)nc(-n2nc(C)cc2NC(=O)CNC(C)c2ccccc2)n1 (stereo not given) | 19.9 µM (active) | –
